# Test results published in PubChem BioAssay (NCI).
# This is part of a sample that, as a whole, favours compounds with a hit. Of some 83,000 tested, about 20% had one in any assay.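 Plates (96-well) were seeded with cells, treated with compound at one concentration, and incubated for 48 hours before percent growth was determined.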 Unmarked numbers belong to inactive results. Activity calls are given as the source filed them. The calls were made as follows: active = growth percent below 10; inactive = the rest.
# Experiments:
# Assay in all cases: NCI-60 one-dose screen, 48 h (100 = growth as untreated, 0 = no growth, -100 = all killed)
# Conditions in all cases: 10 µM
# [1] = test system: DU-145 prostate
# [2] = test system: K-562 leukemia
# [3] = test system: MDA-MB-231 breast
# [4] = test system: RXF 393 renal
# [5] = test system: SF-268 CNS
# [6] = test system: SF-295 CNS
# [7] = test system: SF-539 CNS
# [8] = test system: UACC-257 melanoma
# [9] = test system: M14 melanoma
# [10] = test system: MALME-3M melanoma
Compound,growth [1],growth [2],growth [3],growth [4],growth [5],growth [6],growth [7],growth [8],growth [9],growth [10]
CC1(C)CC(=O)c2c(nc3ccc(Cl)cc3c2-c2ccccc2)C1,106%,55.7%,85%,3.11% (active),90.9%,76%,97.9%,106%,99.9%,–
CCOc1nc(-c2ccccc2)cc2c(O)c(C(=O)NC(C)C)[nH]c(=O)c12,107%,95%,106%,78.1%,105%,89.9%,99.3%,84.8%,101%,–
Cc1ccc(NS(=O)(=O)c2ccccc2)c(NS(=O)(=O)c2ccccc2)c1,92.8%,108%,103%,130%,102%,104%,110%,107%,102%,–
O=C(NCc1cn(Cc2cccc(Oc3ccccc3)c2)nn1)c1cccnc1Nc1ccccc1,59.8%,31.9%,63.7%,33.6%,60.5%,50.1%,54.5%,77%,33.6%,–
O=C(c1ccccc1)C(Sc1ccccc1)c1ccccc1 (stereo not given),29.7%,84.5%,89.2%,80.7%,92.6%,113%,99.5%,98.8%,94.5%,–
COc1ccc2c(c1)/C(=C/c1cc(OC)c(OC)c(OC)c1)C(=O)N2C,-0.621% (active),0.985% (active),20.9%,-60.8% (active),0.418% (active),-30.1% (active),-22% (active),-6.05% (active),8.46% (active),–
CN(C)CCCN1c2ccccc2Sc2ccc(C(F)(F)F)cc21,50.3%,-46.2% (active),4.03% (active),–,16.8%,-2.18% (active),3.74% (active),6.53% (active),-84.6% (active),-80.6% (active)
COc1ccc(Cn2cc3c(c2-c2cc(OC)c(OC)c(OC)c2)CCc2cnoc2-3)cc1[N+](=O)[O-],10.1%,15.3%,25.6%,10.5%,47.6%,-15.3% (active),-10.5% (active),78.1%,11.4%,–
COc1ccc(-c2n/c(=C\c3c(O)[nH]c4ccccc34)cc3c2=Nc2ccccc2-3)cc1,19.1%,-8.09% (active),30.6%,44.8%,5.04% (active),38.5%,82.6%,91.8%,3.99% (active),–
COc1cc(Cn2c(-c3ccccc3)c(Cl)c3c2-c2oncc2CC3)cc(OC)c1,95.9%,12.9%,67.5%,115%,68.8%,61%,93.9%,86%,79%,–
CC(=O)CS(C)(=O)=O,106%,102%,108%,111%,104%,115%,109%,96.4%,108%,–
O=C(CCc1ccccc1)N1CCN(C(=O)CCc2ccccc2)CC1,140%,108%,90.8%,109%,117%,111%,104%,92.6%,95.9%,–
N#CC1C=Cc2c(ccc3ccccc23)N1C(=O)c1ccccc1 (stereo not given),-2.67% (active),17.2%,24.4%,5.17% (active),27.2%,-19.4% (active),-7% (active),70.3%,7.78% (active),–
CCOC(=O)c1cc2c(n1Cc1ccccc1)-c1oncc1CC2,82.8%,15.3%,95.8%,94.6%,54.2%,64.5%,90.5%,103%,99.6%,–
CC(=O)Nc1nc(C)c(C(=O)NNC=O)s1,108%,54.8%,106%,109%,94.8%,112%,102%,106%,120%,–
